In all, about 68,000 sequences were measured (“fluorescence intensity (a.u.)”: median about 9,100, highest 2% from about 16,000 on). The list comes from a sample in which the highest values are over-represented; it also holds similar and randomly drawn sequences.

OsWRKY34, sequence (Q0JBA9 entry or part of it): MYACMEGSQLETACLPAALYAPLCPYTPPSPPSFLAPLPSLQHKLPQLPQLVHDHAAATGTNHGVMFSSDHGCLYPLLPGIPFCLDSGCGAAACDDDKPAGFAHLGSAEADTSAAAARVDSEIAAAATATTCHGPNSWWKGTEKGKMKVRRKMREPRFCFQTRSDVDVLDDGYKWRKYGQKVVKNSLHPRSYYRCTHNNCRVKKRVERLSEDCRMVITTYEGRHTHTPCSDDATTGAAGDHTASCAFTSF

The test addresses OsWRKY34 (Oryza sativa, UniProt Q0JBA9 1-250). Briefly: protein-binding microarray (RPBM); PBS, 2% BSA, 51.3 ng/ul salmon testes DNA, 50 uM zinc acetate, 200 nM TF, 25 C, 1 h; high values mean tight binding. Particulars: protein: recombinant; tags: N-terminal polyhistidine and DsRed monomer fusion (pET32a); label: CyDye5-dUTP incorporated in the synthesized complementary strand; 3' TTTTT single-stranded linker to array surface; dsDNA, one strand shown. In outline: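 An Axon 4000B scanner gave the binding signal as per-feature fluorescence intensity in arbitrary units. This followed washing of a custom Agilent array that had been incubated for 1 h at 25 °C with 200 nM protein in PBS, 2% BSA, salmon testes DNA and 50 µM zinc acetate. The proteins were transcription factors fused at the N-terminus to polyhistidine and DsRed, expressed in E. coli BL21-CodonPlus and purified on Ni–NTA.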
As to “TTTAGCTTAACTTATTACGATTATGGCTGTGTTTAGTTTCCGGAGTCACCTAGTGCAG”, the binding signal is 9160 fluorescence intensity (a.u.). On to “GTGTGTTGTTGTTCTTGTTTTGGTTCTTTTCTAGTAGTATCGGAGTCACCTAGTGCAG”, for which the binding signal is 8750 fluorescence intensity (a.u.).

As to “TCCGTCCCTGCAGTCACCTTATTGGTCAAATTTTAAATATCGGAGTCACCTAGTGCAG”, the binding signal was 13400 fluorescence intensity (a.u.). As for “CCCCTATTTAGCCGCGCCATTTTCCCCTCGCTAGCTGTGTCGGAGTCACCTAGTGCAG”, the binding signal is 8400 fluorescence intensity (a.u.).

As to “GAAAAAAATGTAAAAACTGTTGACTTTTAGTCAACGCCATCGGAGTCACCTAGTGCAG”, the binding signal is 16400 fluorescence intensity (a.u.). The value for “TATGCTTCATCTGTTCTTCTACATTGTTATCTACTATCTGCGGAGTCACCTAGTGCAG” was 10100 fluorescence intensity (a.u.); that for “TAGCTCATTCATGCCTCCATCGGTTGACTTTTTTTTTCTACGGAGTCACCTAGTGCAG” was 20500 fluorescence intensity (a.u.). Take “CTCTTCTCCTCCAAGGATGGGGAGGTGGGGATGGTGGGGACGGAGTCACCTAGTGCAG”: the binding signal is 19400 fluorescence intensity (a.u.).

In the case of “CTTGGCTGTTCTTGGGTGGGTGAGGTGGGGCGGTCGGATCCGGAGTCACCTAGTGCAG”, the binding signal is 17100 fluorescence intensity (a.u.). For “TAGGGGTGGGCATTCGGTCTAACTGAAAATTTCGGTCTCGCGGAGTCACCTAGTGCAG” the value was 13500 fluorescence intensity (a.u.); for “AAGGGGATCGGAGATGCCGCTGGGCAAGTACTACTGCGACCGGAGTCACCTAGTGCAG”, 29900 fluorescence intensity (a.u.). In the case of “TGCACCTGGCCGCGTTGACCGTTCGAAATGTATATATTCCCGGAGTCACCTAGTGCAG”, the binding signal was 19600 fluorescence intensity (a.u.). The value for “TGTGTCATCTTGTCTATGGTAGTTCAGCAATCCTCTGCTTCGGAGTCACCTAGTGCAG” was 8890 fluorescence intensity (a.u.); that for “TTTAAAACTAGGACCTGAGTAAATATTTTTCTTGAGTTTTCGGAGTCACCTAGTGCAG” was 8040 fluorescence intensity (a.u.); that for “CGGAGGCGAGTGGGTGGGTGGTGGTCCAGTGCGGTGGTGCCGGAGTCACCTAGTGCAG” was 9800 fluorescence intensity (a.u.). For “GGGAGGAGGAGGAGGAGAAGGGCGGCGGGAGGAGGGGCGACGGAGTCACCTAGTGCAG” the value was 14000 fluorescence intensity (a.u.); for “ATCTCCCGCGGTTTCGATTTGGGTTTATTTGGGCGGTGGGCGGAGTCACCTAGTGCAG”, 18800 fluorescence intensity (a.u.); for “AATCTAACGGGTGGGTCTCATGTATTGATGAGGAAGAAGACGGAGTCACCTAGTGCAG”, 20800 fluorescence intensity (a.u.).

Consider “GTTGTTTGTTTGAGACTCTGTTCCTTTTGGCTTGGTTTTCCGGAGTCACCTAGTGCAG”, for which the binding signal was 12700 fluorescence intensity (a.u.). For “GGGAGTGTGGAGGTGTTGTGCTGCGGCGTGGGTGTGTTGGCGGAGTCACCTAGTGCAG” the value was 8640 fluorescence intensity (a.u.).

As to “GTGGGCCCCGCCCGTGTGATCGTGTCTCTGTTTCGTTTTCCGGAGTCACCTAGTGCAG”, the binding signal is 12100 fluorescence intensity (a.u.). The value for “GCAAACTTTATTGCTCCGCGTTCTTCCTTTCTCTGTGTTTCGGAGTCACCTAGTGCAG” was 8910 fluorescence intensity (a.u.).

Regarding “CCATGCTCGCGGCGTTTACTTTCCTCACTATTTTTTAGATCGGAGTCACCTAGTGCAG”, the binding signal was 9410 fluorescence intensity (a.u.).

Regarding “CTCCTCTCGCCGCCGCCGCCACCGCCACCGCCGCCGCTCCCGGAGTCACCTAGTGCAG”, the binding signal was 10100 fluorescence intensity (a.u.). The value for “AGGCGCTCCATAGGCCTCGTCATCTTCACAGTCACACACCCGGAGTCACCTAGTGCAG” was 11200 fluorescence intensity (a.u.). For “CCGTTTTTTAATAGATAACGCTGTTGACTTTTTCTTATATCGGAGTCACCTAGTGCAG” the value was 11200 fluorescence intensity (a.u.); for “CTCTATATAAGCCCCACAATGCCCACCACCAGCTTGTCACCGGAGTCACCTAGTGCAG”, 8230 fluorescence intensity (a.u.); for “AAAAAGAGTTCTCTTCTTCACTTCTACTCTTCACAACTTTCGGAGTCACCTAGTGCAG”, 9410 fluorescence intensity (a.u.).

On to “GACTTTTTAGCACATGTTTAACCGTTCGTCTTATTCAAAACGGAGTCACCTAGTGCAG”, for which the binding signal is 12100 fluorescence intensity (a.u.).

“AATGATGTTGTTGACTTTTAAAATAACGTATGGCCGTTCACGGAGTCACCTAGTGCAG”: the binding signal is 8770 fluorescence intensity (a.u.). Take “ATCGCGAAGTTCGCGACCCGATTCCTCTCCGCCCGCCATGCGGAGTCACCTAGTGCAG”: the binding signal was 8380 fluorescence intensity (a.u.). For “CGTCGGTAGGGAGGAGGAGGAGGAGGAGGTGGTGGTGGTGCGGAGTCACCTAGTGCAG” the value was 12000 fluorescence intensity (a.u.); for “TACGAGCTTCTCCTCCTCCGCTGGTCATCATCCTACCTGTCGGAGTCACCTAGTGCAG”, 8440 fluorescence intensity (a.u.); for “CGCGCCCTCCTCCGCCGCCGCTCGCCGCCGTTCGTCTCCGCGGAGTCACCTAGTGCAG”, 9840 fluorescence intensity (a.u.). Take “CTCTCTAACTGCAGATTTCCCTCCCCTTTCAACGCGCGCGCGGAGTCACCTAGTGCAG”: the binding signal was 8110 fluorescence intensity (a.u.). The value for “ATATCCCTTCTCTTCCCTCATCTCTCCACCTCTTCCATCTCGGAGTCACCTAGTGCAG” was 8890 fluorescence intensity (a.u.); that for “TTATCAAATTCCGATCAAATCATTCCTCGTCGGCGTCCATCGGAGTCACCTAGTGCAG” was 8880 fluorescence intensity (a.u.); that for “CTGCGCTCTCCATTGTTTTGTGTTGTGTTTGTTTGCAGTCCGGAGTCACCTAGTGCAG” was 17700 fluorescence intensity (a.u.). For the sequence “GTGGGCTGGGCTTCTTCTTCGTCGTCTCATACCAATCGTGCGGAGTCACCTAGTGCAG”, the binding signal was 17100 fluorescence intensity (a.u.).

For “CGGTGGGGAGGCCGGGAGGGAGGAGGAGAGAAGAGGAGTGCGGAGTCACCTAGTGCAG”, the binding signal is 9450 fluorescence intensity (a.u.). With “GCGGCCGGTCCGAGCGAGCGGAGAGGGAGGAGGCGGGGAGCGGAGTCACCTAGTGCAG”, the binding signal was 8360 fluorescence intensity (a.u.).

“CCACCGCCCGCCGTCGTCTCTCTCTCTCTCTCTCTCTCTTCGGAGTCACCTAGTGCAG”: the binding signal is 9970 fluorescence intensity (a.u.).

Source of the values: publication PMC7819943, “Rice protein-binding microarrays: a tool to detect cis-acting elements near promoter regions in rice”.
